High-throughput results deposited in PubChem by Broad Institute.
In the library only some 1.7% were active in any assay of this set; here they are far more common.
Vif inh: blocks HIV Vif function; HEK293T cells, Vif self-association by quenched fluorescence, imaging, 24 h; inhibition, % at 7.49 µM; 340,000 compounds, 0.35% hits; AID 602346; in the data active = inhibition above about 50%, passing the limit was not always enough
FGF22 binding: binders of recombinant human FGF22 by thermal shift | activity (Tm shift, normalised), % at 9.99 µM | SYPRO orange fluorescence; percent of sucrose octasulfate shift, DMSO zero | AID 651658 | 340,000 compounds, 1.5% hits | Q9HCT0;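 active = mean Tm shift, scaled 0 neutral to 100 positive control, at about 1.3% or above, every replicate too, limit read from the data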
Target sequence (Q9HCT0 whole entry, looked up): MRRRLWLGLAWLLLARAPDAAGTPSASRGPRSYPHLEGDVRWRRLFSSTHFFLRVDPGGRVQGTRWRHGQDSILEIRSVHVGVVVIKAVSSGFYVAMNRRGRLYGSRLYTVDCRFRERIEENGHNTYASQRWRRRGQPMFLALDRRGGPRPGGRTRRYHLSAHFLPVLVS
F508del corr: CFTR F508del correction in bronchial cells | CFBE cells, YFP halide quenching; stimulated with forskolin plus potentiator P3; % fluorescence drop versus neutral controls | activity (quench increase), % at 7.58 µM | 350,000 compounds, 0.36% hits;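 active = mean added fluorescence quench of at least 8% versus neutral control, with both replicates also reaching 8%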;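 note: cells transiently co-express mutant CFTR-F508del with the halide-sensitive YFP; corrector assay measuring rescue of mutant channel to the surface after 24 h compound exposure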
* = called active by the depositor; / = not tested or not shown.

SMILES | Vif inh | FGF22 binding | F508del corr
CCC(=O)N1CCN(c2cc(C)ccc2C)CC1 | 50.4* | / | /
COc1cc(/C=C(\C#N)C(=O)NCCc2ccccc2)cc(OC)c1O | 7.0 | -0.3 | 2.9
O=C(O)c1ccc(/C=N/NC(=O)c2ccc(NS(=O)(=O)c3cccs3)cc2)cc1 | 10.0 | 0.2 | -2.0
Cc1noc(C)c1S(=O)(=O)Nc1ccc2c(c1)C(=O)N([C@H](C)CO)C[C@@H](C)[C@@H](CN(C)Cc1ccncc1)O2 | / | -0.3 | -2.1
CC(C)CNC(=S)NNC(=O)CC(C)O (stereo not drawn) | -3.9 | 0.1 | -0.9
CC(C)N1C(=O)CCN(C=O)c2ccccc21 | 12.5 | 43.1* | -6.2
COc1ccc(NC(=O)N(C)C[C@H]2Oc3ccc(NS(=O)(=O)c4ccccc4)cc3C(=O)N([C@@H](C)CO)C[C@H]2C)cc1 | / | 0.3 | -2.0
Cc1ccc(NC(=O)c2sc3ncn(CC(=O)N4CCN(c5ccccn5)CC4)c(=O)c3c2C)cc1Cl | -8.0 | 0.0 | 0.3
O=C(C[C@H]1C=C[C@@H](NC(=O)c2ccc(F)cc2)[C@@H](CO)O1)NCCc1ccccc1 | / | 0.2 | 1.3
COc1ccc2c(c1OC)C(=O)OC2 | -4.7 | -0.3 | -2.9
O=C(O)CCS(=O)(=O)Cc1ccccc1Cl | -2.9 | 0.1 | 0.1
C[C@@H]1CN([C@H](C)CO)C(=O)c2cc(-c3cccc(C#N)c3)cnc2O[C@H]1CN(C)C(=O)C1CCOCC1 | / | -0.1 | 0.3
Cc1ccc(NC(=O)CSc2nc3nc(C)cc(C)c3c(=O)[nH]2)cc1 | 7.7 | / | /
CCCNC(=O)N1CC2(CCN(Cc3cccc(F)c3)CC2)c2c([nH]c3cc(OC)ccc23)[C@H]1CO | / | -0.1 | 1.4
O=C(c1ccccc1)N1C[C@H]2[C@@H](c3ccccc31)[C@@H](CO)N2C(=O)c1ccccn1 | / | -0.1 | -5.4
COC(c1ccccc1)c1nnc(CCC(=O)N2CCN(Cc3cccs3)CC2)o1 (stereo not drawn) | -2.0 | -0.1 | -0.1
COc1ccc(S(=O)(=O)N(C)C[C@H]2OCCCC[C@H](C)Oc3ccc(NC(=O)NC(C)C)cc3C(=O)N([C@@H](C)CO)C[C@H]2C)cc1 | / | -0.1 | -1.7
Cc1noc(C)c1S(=O)(=O)Nc1ccc2c(c1)C(=O)N([C@@H](C)CO)C[C@H](C)[C@H](CN(C)Cc1ccc(C(=O)O)cc1)OCCCC[C@H](C)O2 | / | 1.3* | 0.6
Cc1nnsc1Sc1ccccc1 | -3.0 | 43.2* | -3.2
CNC[C@@H]1Oc2ccc(NC(=O)Nc3ccc(F)cc3)cc2CC(=O)N([C@@H](C)CO)C[C@@H]1C | / | 0.0 | -3.8
C[C@@H]1CN([C@H](C)CO)S(=O)(=O)c2ccc(-c3cncnc3)cc2O[C@@H]1CN(C)C(=O)c1cccc(F)c1 | / | 0.4 | -3.4
COc1ccccc1CCc1nnc(CCC(=O)N(C)Cc2cccc3cnccc23)o1 | -8.9 | 43.9* | 1.6
CCNC(=O)[C@@H]1[C@@H](CO)[C@@H]2Cn3c(ccc(-c4ccc(F)cc4)c3=O)[C@@H]2N1CC1CC1 | / | -0.2 | -0.3
C[C@H](CO)N1C[C@H](C)[C@@H](CN(C)C(=O)Nc2ccc3c(c2)OCO3)OCCCC[C@H](C)Oc2ccc(NS(=O)(=O)c3cccs3)cc2C1=O | / | 0.1 | -4.3
CN1c2ccc(-c3ccc(F)cc3)cc2[C@H]2[C@H](CCN2C(=O)Cc2ccccn2)[C@@H]1CO | / | 0.0 | -0.6
SMILES | Vif inh | FGF22 binding | F508del corr
O=C(CCS(=O)(=O)c1ccccc1)N1CCN(c2ccccc2F)CC1 | -7.9 | -0.1 | -2.7
CCCCC#Cc1ccccc1COC[B-](F)(F)F | / | 1.4* | 0.2
CN(C)C(/C=C/Nc1ccc(O)cc1)=C(C#N)C#N | 2.2 | 43.7* | -2.3
Cc1nc(-c2cccc(NC(=O)c3cccs3)c2)cs1 | 8.4 | / | /
O=C1/C(=C/c2cccnc2)SC(=S)N1Cc1ccco1 | -6.6 | 0.5 | 2.1
COc1ccc(C(=O)N2N=C(c3cccc(OC)c3)CC2(O)C(F)(F)F)cc1 (stereo not drawn) | -18.0 | 0.2 | -1.8
COc1ccc2nc(Nc3ccc4c(c3)OCO4)sc2c1 | 52.5* | / | /
CCC1=Nc2cc(C(=O)NCC3CCCO3)ccc2Sc2ccc(Br)cc21 (stereo not drawn) | 7.7 | -0.2 | 4.0
O=C(CCCl)Nc1nc2c(s1)CCc1ccccc1-2 | -9.5 | -0.2 | 8.8*
O=C1OCC2=C1C(c1ccc(F)cc1)c1cc3c(cc1N2)OCCO3 (stereo not drawn) | 28.9 | 0.0 | 2.3
CC(=O)N1CC(=O)N2[C@@H](CO)[C@H](c3ccc(C#CC(C)C)cc3)[C@@H]2C1 | / | -0.6 | 1.9
COC(=O)c1sc(C(C)(C)C)cc1CS(=O)(=O)c1ccc(Cl)cc1 | -7.0 | 15.0* | 7.0
Cc1cccc(NC(=O)c2ncn3c2C(=O)N(C)CC3)c1 | 4.0 | 43.3* | -1.2
C[C@H]1CN([C@@H](C)CO)C(=O)c2cc(-c3cccc(F)c3)cnc2O[C@@H]1CN(C)CC1CCOCC1 | / | 0.6 | 1.1
Cc1sc2ccccc2c1CNC[C@H]1O[C@@H](n2cnc(C(N)=O)n2)[C@H](O)[C@@H]1O | -1.5 | 43.5* | -0.8
COc1ccccc1N(CC(=O)N(CC(C)C)CC(C)C)S(=O)(=O)c1cccs1 | 3.1 | 42.9* | 6.6
Cc1ccc(NC(=O)Nc2ccc3c(c2)nc(C)n3C)cc1 | -10.7 | 0.0 | 1.9
CC(=O)c1ccc(NC(=O)C2CCCN(C(=O)c3ccc(Cl)cc3)C2)cc1 (stereo not drawn) | 9.9 | 0.4 | 2.3
CCCCCC(=O)NC(=S)Nc1cccc(C(C)=O)c1 | -3.5 | 43.6* | 0.4
O=C(NCc1ccccc1)NCc1cccs1 | -16.6 | 43.3* | -2.5
CC[N+](CC)(CCCCS(=O)(=O)[O-])CCNP1(=O)C=C(c2ccccc2)OC(c2ccccc2)=C1 | -1.4 | 43.8* | 1.0
C[C@@H]1CN([C@H](C)CO)C(=O)c2cccc(NC(=O)Nc3ccc(F)cc3)c2O[C@@H]1CN(C)S(C)(=O)=O | / | -0.8 | -2.4
COc1ccc(S(=O)(=O)N(C)C[C@@H]2Oc3ncc(C#Cc4ccccc4)cc3C(=O)N([C@H](C)CO)C[C@@H]2C)cc1 | / | -0.2 | 0.4
COc1ccc(OC)c(-c2cnc(OC(C)(C)C)nc2OC(C)(C)C)c1 | 16.8 | -0.1 | 14.2*
Cc1noc(C)c1S(=O)(=O)Nc1ccc2c(c1)C(=O)N([C@H](C)CO)C[C@@H](C)[C@@H](CN(C)Cc1ccc(Oc3ccccc3)cc1)O2 | / | -0.5 | -2.0
SMILES | Vif inh | FGF22 binding | F508del corr
O=C(CNC(=O)c1ccc(Cl)cc1)OC1CCOC1=O (stereo not drawn) | -0.2 | 43.2* | 3.9
COc1cc2c(c(OC)c1OC)-c1ccc(N(C)CC(OC)OC)c(=O)cc1[C@@H](NC(C)=O)CC2 | 4.1 | -0.2 | 3.5
O=C(C[C@H]1C=C[C@H](NC(=O)NC2CCCCC2)[C@@H](CO)O1)NCc1ccccc1 | / | -0.1 | -0.7
COCC(=O)N(C)C[C@H]1Oc2ncc(C#Cc3cccnc3)cc2C(=O)N([C@@H](C)CO)C[C@H]1C | / | -0.5 | 0.5
O=C(O)COc1ccc(Cl)cc1C1CCCCC1 | 11.1 | 43.4* | -0.1
C[C@H](CO)N1C[C@H](C)[C@H](CN(C)Cc2ccc(Oc3ccccc3)cc2)Oc2ccc(NC(=O)CCC(F)(F)F)cc2C1=O | / | -0.4 | -0.9
CCC(=O)c1c[nH]c(C(=O)N2CCOCC2)c1 | 1.0 | 0.0 | -3.3
